Assay results published in publication PMC5540273 (PLoS ONE, 2017).
Like-named read-outs stand apart in the source and are kept apart here.

Legend:
CSNK1G1 = details: concentration: 1 μM,replicates: in singlicate; n = 1
CSNK1G2 = details: concentration: 1 μM,replicates: in singlicate; n = 1
CSNK1G3 = details: concentration: 1 μM,replicates: in singlicate; n = 1
CSNK2A1 = details: concentration: 1 μM,replicates: in singlicate; n = 1
CSNK2A2 = details: concentration: 1 μM,replicates: in singlicate; n = 1
CTK = test system: T1, CTK; details: concentration: 1 μM,replicates: in singlicate; n = 1
T1 construct: gene MATK

DAPK1 = details: concentration: 1 μM,replicates: in singlicate; n = 1
DAPK2 = details: concentration: 1 μM,replicates: in singlicate; n = 1
DAPK3 = details: concentration: 1 μM,replicates: in singlicate; n = 1
DCAMKL1 = test system: T2, DCAMKL1; details: concentration: 1 μM,replicates: in singlicate; n = 1
T2 construct: gene DCLK1

DCAMKL2 = test system: T3, DCAMKL2; details: concentration: 1 μM,replicates: in singlicate; n = 1
T3 construct: gene DCLK2

DCAMKL3 = test system: T4, DCAMKL3; details: concentration: 1 μM,replicates: in singlicate; n = 1
T4 construct: gene DCLK3

DDR1 = details: concentration: 1 μM,replicates: in singlicate; n = 1
DDR2 = details: concentration: 1 μM,replicates: in singlicate; n = 1
DLK = test system: T5, DLK; details: concentration: 1 μM,replicates: in singlicate; n = 1
T5 construct: gene MAP3K12

DMPK2 = test system: T6, DMPK2; details: concentration: 1 μM,replicates: in singlicate; n = 1
T6 construct: gene CDC42BPG

DMPK = details: concentration: 1 μM,replicates: in singlicate; n = 1
DRAK1 = test system: T7, DRAK1; details: concentration: 1 μM,replicates: in singlicate; n = 1
T7 construct: gene STK17A

DRAK2 = test system: T8, DRAK2; details: n = 1
T8 construct: gene STK17B

DYRK1A = details: concentration: 1 μM,replicates: in singlicate; n = 1
[1] = concentration: 1 μM,replicates: in singlicate
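Also: KINOMEscan kinase panel screen.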

Structure (SMILES): COc1cc2nccc(Nc3ccc(Oc4ccccc4)cc3)c2cc1OC.Cl [GI261656]
- %Inh (CSNK1G1): 0%
- %Inh (CSNK1G2): 0%
- %Inh (CSNK1G3): 25%
- %Inh (CSNK2A1): 0%
- %Inh (CSNK2A2): 24%
- %Inh (CTK): 0%
- %Inh (DAPK1): 0%
- %Inh (DAPK2): 0%
- %Inh (DAPK3): 2%
- %Inh (DCAMKL1): 0%
- %Inh (DCAMKL2): 0%
- %Inh (DCAMKL3): 1%
- %Inh (DDR1): 0%
- %Inh (DDR2): 22%
- %Inh (DLK): 34%
- %Inh (DMPK2): 6%
- %Inh (DMPK): 0%
- %Inh (DRAK1): 0%
- %Inh (DRAK2; [1]): 0%
- %Inh (DYRK1A): 0%

Structure (SMILES): Cl.c1ccc(Oc2ccc(Nc3ccnc4cc(-c5ccc(CN6CCNCC6)o5)ccc34)cc2)nc1 [GW567142]
- %Inh (CSNK1G1): 0%
- %Inh (CSNK1G2): 0%
- %Inh (CSNK1G3): 32%
- %Inh (CSNK2A1): 0%
- %Inh (CSNK2A2): 3%
- %Inh (CTK): 10%
- %Inh (DAPK1): 19%
- %Inh (DAPK2): 0%
- %Inh (DAPK3): 21%
- %Inh (DCAMKL1): 11%
- %Inh (DCAMKL2): 0%
- %Inh (DCAMKL3): 36%
- %Inh (DDR1): 70%
- %Inh (DDR2): 27%
- %Inh (DLK): 41%
- %Inh (DMPK2): 0%
- %Inh (DMPK): 0%
- %Inh (DRAK1): 9%
- %Inh (DRAK2; [1]): 0%
- %Inh (DYRK1A): 1%

Structure (SMILES): CC(=O)Nc1ccc(-c2cc3ncnc(SCC(=O)O)c3s2)cc1
- %Inh (CSNK1G1): 15%
- %Inh (CSNK1G2): 0%
- %Inh (CSNK1G3): 8%
- %Inh (CSNK2A1): 75%
- %Inh (CSNK2A2): 68%
- %Inh (CTK): 14%
- %Inh (DAPK1): 23%
- %Inh (DAPK2): 8%
- %Inh (DAPK3): 9%
- %Inh (DCAMKL1): 0%
- %Inh (DCAMKL2): 24%
- %Inh (DCAMKL3): 12%
- %Inh (DDR1): 0%
- %Inh (DDR2): 10%
- %Inh (DLK): 2%
- %Inh (DMPK2): 0%
- %Inh (DMPK): 7%
- %Inh (DRAK1): 97.9%
- %Inh (DRAK2; 1 µM): 100%
- %Inh (DYRK1A): 66%

Structure (SMILES): O=C(Nc1ccccc1)c1cccc(Oc2ccc3nccn3n2)c1
- %Inh (CSNK1G1): 10%
- %Inh (CSNK1G2): 6%
- %Inh (CSNK1G3): 0%
- %Inh (CSNK2A1): 0%
- %Inh (CSNK2A2): 11%
- %Inh (CTK): 28%
- %Inh (DAPK1): 100%
- %Inh (DAPK2): 0%
- %Inh (DAPK3): 0%
- %Inh (DCAMKL1): 0%
- %Inh (DCAMKL2): 40%
- %Inh (DCAMKL3): 0%
- %Inh (DDR1): 45%
- %Inh (DDR2): 42%
- %Inh (DLK): 1%
- %Inh (DMPK2): 6%
- %Inh (DMPK): 11%
- %Inh (DRAK1): 7%
- %Inh (DRAK2; [1]): 14%
- %Inh (DYRK1A): 0%

Structure (SMILES): CN(c1cccc(CNc2nc(Nc3ccc4c(c3)CC(=O)N4)ncc2C(F)(F)F)c1)S(C)(=O)=O
- %Inh (CSNK1G1): 0%
- %Inh (CSNK1G2): 5%
- %Inh (CSNK1G3): 16%
- %Inh (CSNK2A1): 35%
- %Inh (CSNK2A2): 44%
- %Inh (CTK): 0%
- %Inh (DAPK1): 35%
- %Inh (DAPK2): 0%
- %Inh (DAPK3): 1%
- %Inh (DCAMKL1): 55%
- %Inh (DCAMKL2): 9%
- %Inh (DCAMKL3): 86%
- %Inh (DDR1): 43%
- %Inh (DDR2): 3%
- %Inh (DLK): 4%
- %Inh (DMPK2): 0%
- %Inh (DMPK): 0%
- %Inh (DRAK1): 99.4%
- %Inh (DRAK2; [1]): 97.5%
- %Inh (DYRK1A): 74%

Structure (SMILES): Cn1cc(-c2cccc3c(N)c(C(N)=O)nnc23)cn1
- %Inh (CSNK1G1): 13%
- %Inh (CSNK1G2): 7%
- %Inh (CSNK1G3): 10%
- %Inh (CSNK2A1): 26%
- %Inh (CSNK2A2): 33%
- %Inh (CTK): 32%
- %Inh (DAPK1): 3%
- %Inh (DAPK2): 16%
- %Inh (DAPK3): 5%
- %Inh (DCAMKL1): 7%
- %Inh (DCAMKL2): 13%
- %Inh (DCAMKL3): 23%
- %Inh (DDR1): 0%
- %Inh (DDR2): 0%
- %Inh (DLK): 27%
- %Inh (DMPK2): 7%
- %Inh (DMPK): 0%
- %Inh (DRAK1): 79%
- %Inh (DRAK2; [1]): 12%
- %Inh (DYRK1A): 56%

Structure (SMILES): COc1cc2c(Nc3ccc(NC(=O)c4ccccc4)cc3)ncnc2cc1OCCCN1CCOCC1 [GSK301329]
- %Inh (CSNK1G1): 0%
- %Inh (CSNK1G2): 0%
- %Inh (CSNK1G3): 3%
- %Inh (CSNK2A1): 9%
- %Inh (CSNK2A2): 14%
- %Inh (CTK): 32%
- %Inh (DAPK1): 0%
- %Inh (DAPK2): 0%
- %Inh (DAPK3): 0%
- %Inh (DCAMKL1): 13%
- %Inh (DCAMKL2): 26%
- %Inh (DCAMKL3): 0%
- %Inh (DDR1): 0%
- %Inh (DDR2): 0%
- %Inh (DLK): 89%
- %Inh (DMPK2): 0%
- %Inh (DMPK): 0%
- %Inh (DRAK1): 0%
- %Inh (DRAK2; [1]): 0%
- %Inh (DYRK1A): 25%

Structure (SMILES): C[C@@H]1CNc2c(sc3ccc4nc(-c5ccc(O)cc5)ccc4c23)C(=O)N1
- %Inh (CSNK1G1): 29%
- %Inh (CSNK1G2): 38%
- %Inh (CSNK1G3): 32%
- %Inh (CSNK2A1): 48%
- %Inh (CSNK2A2): 43%
- %Inh (CTK): 43%
- %Inh (DAPK1): 35%
- %Inh (DAPK2): 34%
- %Inh (DAPK3): 26%
- %Inh (DCAMKL1): 37%
- %Inh (DCAMKL2): 0%
- %Inh (DCAMKL3): 54%
- %Inh (DDR1): 0%
- %Inh (DDR2): 16%
- %Inh (DLK): 0%
- %Inh (DMPK2): 0%
- %Inh (DMPK): 0%
- %Inh (DRAK1): 100%
- %Inh (DRAK2; [1]): 100%
- %Inh (DYRK1A): 98.9%

Structure (SMILES): CS(=O)c1ccc(-c2coc3ccc(-c4n[nH]c(=O)o4)cc23)cc1 (centres unmarked)
- %Inh (CSNK1G1): 0%
- %Inh (CSNK1G2): 20%
- %Inh (CSNK1G3): 5%
- %Inh (CSNK2A1): 100%
- %Inh (CSNK2A2): 99.8%
- %Inh (CTK): 0%
- %Inh (DAPK1): 52%
- %Inh (DAPK2): 67%
- %Inh (DAPK3): 59%
- %Inh (DCAMKL1): 3%
- %Inh (DCAMKL2): 0%
- %Inh (DCAMKL3): 0%
- %Inh (DDR1): 0%
- %Inh (DDR2): 15%
- %Inh (DLK): 0%
- %Inh (DMPK2): 0%
- %Inh (DMPK): 29%
- %Inh (DRAK1): 61%
- %Inh (DRAK2; [1]): 100%
- %Inh (DYRK1A): 66%

Structure (SMILES): CCn1c(-c2nonc2N)nc2cncc(Br)c21 [SB-738004]
- %Inh (CSNK1G1): 5%
- %Inh (CSNK1G2): 0%
- %Inh (CSNK1G3): 7%
- %Inh (CSNK2A1): 0%
- %Inh (CSNK2A2): 21%
- %Inh (CTK): 0%
- %Inh (DAPK1): 39%
- %Inh (DAPK2): 55%
- %Inh (DAPK3): 46%
- %Inh (DCAMKL1): 18%
- %Inh (DCAMKL2): 2%
- %Inh (DCAMKL3): 7%
- %Inh (DDR1): 0%
- %Inh (DDR2): 39%
- %Inh (DLK): 43%
- %Inh (DMPK2): 10%
- %Inh (DMPK): 0%
- %Inh (DRAK1): 5%
- %Inh (DRAK2; [1]): 0%
- %Inh (DYRK1A): 98%
